An excerpt weighted towards active compounds, which were near 2.7% of everything screened.
SENP7 block: SENP7 protease inhibitors, primary screen, biochemical, luminescence, uHTS. recombinant SENP7, Z-RLRGG-aminoluciferin luminescence, 40 min. inhibition, % at 5 µM. actives 1.5% (n = 330,000). AID 434973, 2010;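 active means inhibition above about 50% at the single test dose, limit read from the data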;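 further: plate controls were DMSO with enzyme for no effect and no enzyme buffer wells for full effect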
Target sequence (Q9BQF6 706-1050 limits assumed): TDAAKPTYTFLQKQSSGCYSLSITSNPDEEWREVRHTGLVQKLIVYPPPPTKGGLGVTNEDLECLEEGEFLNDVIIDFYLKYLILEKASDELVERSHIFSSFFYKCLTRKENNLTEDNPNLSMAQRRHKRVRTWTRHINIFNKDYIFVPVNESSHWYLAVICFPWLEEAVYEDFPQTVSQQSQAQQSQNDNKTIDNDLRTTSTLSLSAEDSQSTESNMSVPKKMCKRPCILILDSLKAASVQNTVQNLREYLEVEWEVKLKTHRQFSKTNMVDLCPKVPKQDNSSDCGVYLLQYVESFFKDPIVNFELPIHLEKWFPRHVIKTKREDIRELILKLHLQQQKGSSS
HSP90 inh: HSP90 inhibitors, primary screen, cell lysate, luminescence; Rabbit reticulocyte lysate, luciferase refolding luminescence, 3 h; inhibition, % at 5.6 µM; Heat shock protein HSP 90 (rabbit reticulocyte lysate; luciferase refolding); AID 1789, 2009; actives 0.91% (n = 290,000);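 active means inhibition above the screen-wide mean plus 3 SD, computed separately per campaign, cut at about 16% in these data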;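 further: 0% = DMSO wells and 100% = 60 µM geldanamycin wells; inhibitors lower the luminescence because luciferase stays unfolded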
SENP8 block-1: SENP8 protease inhibitors, primary screen, biochemical, luminescence. purified SENP8, Z-RLRGG-aminoluciferin cleavage. inhibition, % at 10 µM. actives 1.2% (n = 330,000); in the data active means inhibition above about 50%
Target sequence (Q96LD8 whole entry, looked up): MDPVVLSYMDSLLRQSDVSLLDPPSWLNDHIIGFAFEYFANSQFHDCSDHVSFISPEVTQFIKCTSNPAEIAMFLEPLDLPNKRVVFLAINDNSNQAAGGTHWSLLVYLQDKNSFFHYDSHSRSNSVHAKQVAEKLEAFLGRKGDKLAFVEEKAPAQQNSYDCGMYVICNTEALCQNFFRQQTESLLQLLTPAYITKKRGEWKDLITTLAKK
SENP8 block-2: human SENP8 protease inhibitors, primary screen, biochemical, fluorescence, Nedd8 protein substrate, uHTS | inhibition, % at 20 µM | AID 602440, 2012 | actives 0.64% (n = 360,000) | recombinant SENP8; in the data active means inhibition mostly above about 40%, no sharp cut-off; inactive means mostly below about 27%
SENP6 block: SENP6 protease inhibitors, primary screen, biochemical, luminescence, uHTS. AID 2599, 2010. Sentrin-specific protease 6 (Homo sapiens), Q9GZR1. actives 1.8% (n = 330,000). Recombinant SENP6 catalytic domain, aminoluciferin luminescence. inhibition, % at 10 µM;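 active means inhibition above about 50% at the single tested dose, limit read from the data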;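 further: plate controls were DMSO wells with enzyme for no effect and DMSO wells lacking enzyme for full effect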
SENP8 conf: SENP8 protease inhibitors, retest, confirmation, biochemical, luminescence, single concentration; shares compounds with SENP7 block; Recombinant SENP8, Z-RLRGG-aminoluciferin luminescence, 60 min; inhibition, % at 12.5 µM; actives 40% (n = 6,200);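 active means mean inhibition across replicates above about 50%, limit read from the data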
SENP6 conf: SENP6 protease inhibitors, confirmation, biochemical, luminescence, single concentration. recombinant SENP6, Z-RLRGG-aminoluciferin luminescence. AID 488915, 2010. inhibition, % at 12.5 µM. actives 58% (n = 6,200). shares compounds with SENP7 block
SENP7 confirm: SENP7 protease inhibitors, retest, confirmation, biochemical, luminescence, single concentration. recombinant SENP7, Z-RLRGG-aminoluciferin luminescence, 40 min. AID 488917, 2010. actives 69% (n = 6,200). inhibition, % at 12.5 µM. shares compounds with SENP7 block
Casp3 select: caspase-3 protease inhibitors, confirmation, selectivity assay for SENP inhibitor project, biochemical, single concentration | shares compounds with SENP7 block | purified caspase-3, Z-DEVD-aminoluciferin luminescence, 60 min | inhibition, % at 12.5 µM | actives 60% (n = 6,200);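 active means mean inhibition above about 50%, limit read from the data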;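 further: plate controls were enzyme with DMSO for no effect and wells without caspase-3 for full effect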
SENP luc ctr: luminescence interference (SENP counter-screen) | shares compounds with SENP7 block | Pre-incubated SENP8/Z-RLRGG-aminoluciferin, luciferase luminescence interference | inhibition, % at 12.5 µM | actives 39% (n = 6,200);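 active means mean inhibition above about 50% when retested at one dose, limit read from the data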;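 further: plate controls were DMSO wells with completed reaction for no effect and substrate without enzyme for full effect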
* marks the source's active call; other numbers are inactive results; i = inactive; . = no result given.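 How the source made its calls, unless noted: active means mean inhibition above about 50% in the one-dose retest (limit read from the data); inactive means the rest.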

SMILES	SENP7 block	HSP90 inh	SENP8 block-1	SENP8 block-2	SENP6 block	SENP8 conf	SENP6 conf	SENP7 confirm	Casp3 select	SENP luc ctr
C/C(=N\NC(=O)c1ccccc1NC(=O)c1ccc(Cl)cc1)c1ccncc1	97*	52*	89*	11	97*	24	96*	101*	98*	18
Cc1nnc(SCCC(=O)Nc2nc(-c3ccccc3)ns2)s1	-5	2	17	-4	58*	54*	50*	78*	26	30
Clc1ccccc1-c1nnc(-c2ccc3c(c2)OCO3)o1	90*	1	89*	-399	92*	64*	94*	95*	79*	59*
COc1ccc(NC(=O)c2ccc(-c3ccc(C)c4ccccc34)o2)cc1	-10	2	5	-74	-1	.	.	.	.	.
N#Cc1ccccc1NC(=O)COC(=O)c1ccc2c(c1)OCCO2	3	1	-5	22	16	.	.	.	.	.
O=C(CSc1nnc(-c2cccnc2)n1Cc1ccco1)NCc1ccc2c(c1)OCO2	59*	-6	4	15	-7	-9	-6	-11	-1	2
O=C(CCc1ccccc1)Nc1ccc(NC(=O)c2ccco2)cc1	1	-2	10	5	10	.	.	.	.	.
Cc1ccc(/C=C2\SC(N)=NC2=O)s1	5	-1	-9	7	-13	.	.	.	.	.
Oc1[nH]c2ccccc2c1N=Nc1ccc(F)cc1	89*	-1	69*	23	78*	-18	64*	67*	26	-6
Cc1c(C(=O)/C=C/c2cccs2)oc2ccc(F)cc12	-13	7	2	20	52*	28	14	11	-4	21
Cc1nc2ccccc2n1/N=C/c1ccc([N+](=O)[O-])s1	11	2	33	34	73*	-9	14	1	-3	-4
Cc1ccnc(NC(=O)Nc2cccc(F)c2)n1	67*	-1	44	9	28	30	31	57*	61*	12
N/C(=N\OC(=O)c1ccc(Cl)cc1Cl)c1ccccn1	99*	91*	96*	15	99*	97*	98*	102*	98*	95*
O=C1c2ccccc2C(=O)c2cc(S(=O)(=O)Nc3ccccc3)ccc21	-2	5	-7	20	-5	.	.	.	.	.
Cc1ccccc1NC(=O)c1cc2ccccc2o1	71*	8	67*	-18	85*	71*	70*	92*	85*	79*
Cc1oc(-c2ccccc2)cc1C(=O)Nc1cccc(C(=O)O)c1	-3	2	-14	-7	-18	.	.	.	.	.
COc1ccc(-n2c(COc3ccccc3)nnc2SCC(N)=O)cc1	1	6	-2	6	-11	.	.	.	.	.
COc1cc(OC)cc(C(=O)Nc2nc3ccc(S(C)(=O)=O)cc3s2)c1	98*	3	91*	-175	86*	93*	96*	101*	96*	92*
Clc1nc(-c2ccccn2)nc2scc(-c3ccccc3)c12	46	1	68*	-295	87*	22	52*	49	41	16
O=[N+]([O-])c1ccc(C=Nc2ccccc2)cc1	.	.	.	24	.	.	.	.	.	.
Clc1nnc(N/N=C/c2ccccc2)c2ccccc12	90*	0	74*	9	94*	16	39	65*	36	21
CC1(C(=O)NS(=O)(=O)c2ccccc2C(F)(F)F)CCN1C(=O)COc1ccc(Cl)cc1 (configuration not stated)	.	.	.	17	.	.	.	.	.	.
c1ccc2c(SCc3cn4ccccc4n3)nncc2c1	-3	-3	-4	1	-16	.	.	.	.	.
N/C(=N\OC(=O)c1ccc(Cl)cc1)c1ccc(Cl)cc1	54*	-2	-13	9	9	9	7	13	6	-2
COc1cccc2c(=O)c3ccoc3n(C)c12	8	1	-5	-247	-6	.	.	.	.	.
SMILES	SENP7 block	HSP90 inh	SENP8 block-1	SENP8 block-2	SENP6 block	SENP8 conf	SENP6 conf	SENP7 confirm	Casp3 select	SENP luc ctr
CSc1nc2ccc(NC(=O)c3ccc(=O)n(C)n3)cc2s1	84*	-2	71*	5	92*	-4	31	61*	55*	26
Cc1nc2ccccc2cc1C(=O)Nc1ccccc1Cl	8	-1	-3	13	-5	.	.	.	.	.
COc1c(/C=N/NC(N)=S)c(C)nn1-c1ccccc1	9	5	70*	0	-1	-20	-14	-8	-7	-8
CC(=O)N(C)c1ccc(NC(=S)Nc2ccccc2)cc1	5	0	-2	13	-7	.	.	.	.	.
COc1cccc(C(=O)/C=C/Nc2ccc(NC(C)=O)cc2)c1	87*	2	79*	-98	93*	90*	89*	98*	87*	89*
COc1ccc(OC)c2c1sc(=NC(=O)C(C)(C)C)n2C	-10	-1	-13	-24	-4	.	.	.	.	.
O=C(O)c1cccc2c(/C=N/Nc3ccccn3)c[nH]c12	90*	6	88*	14	90*	65*	92*	93*	93*	47
COc1ccccc1NS(=O)(=O)c1cc(N=N/C(C(=O)Nc2ccc(Cl)cc2)=C(/C)O)ccc1C	-12	.	-14	18	-13	.	.	.	.	.
CS(=O)(=O)c1ccc2sc(NC(=O)c3cc4ccccc4o3)nc2c1	28	-2	46	-415	77*	-4	-6	0	38	23
c1ccc2c(-c3nnc4n3CCCCC4)cc(-c3ccncc3)nc2c1	6	2	-1	27	9	.	.	.	.	.
CCCCN(C)C(=O)c1sc(=O)n(Cc2c(C)noc2C)c1C	.	.	.	8	.	.	.	.	.	.
O=C(NNC(=O)c1cnccn1)c1cccc([N+](=O)[O-])c1	10	-3	-7	20	3	.	.	.	.	.
